The list is not random: actives were taken first. Their share in the collection is about 21%.
Shiga inhibitor – blocks Shiga toxin action in Vero cells | Vero cells, Shiga toxin protein synthesis inhibition reporter | AID 2315 | inhibition, % at 38.7 µM | 290,000 tested, 9.2% active; in the data active = inhibition mostly above about 28%, no sharp cut-off; inactive = mostly below about 43%; note: 0% is about no effect
Pf growth 48h – P. falciparum growth inhibition at 48 hours (one generation). P. falciparum luciferase growth in erythrocytes, 48 h. Potency, µM (titrated, usually from 28.7 µM), for inactives: top-dose activity change, negative = inhibition, most hits filed as inhibitors. AID 504832. 310,000 tested, 5.9% active; note: potency is the fitted concentration of half-maximal effect; % is set by controls: 0 for no effect and ±100 for the full control effect
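Luciferase-expressing P. falciparum in infected erythrocytes (2% hematocrit, 0.1% parasitemia final) in RPMI 1640/0.5% Albumax were exposed to compound for 48 hours at 37 C, 5% CO2; growth read as luminescence.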
CHX counter – counter-screen for Shiga toxin inhibitors: cycloheximide protein synthesis inhibition. cell reporter, cycloheximide protein synthesis inhibition counterscreen. max response, %. 300,000 tested, 12% active. AID 2314; in the data active = max response mostly above about 13%, no sharp cut-off; inactive = mostly below about 14%; note: read at 38.3 µM for the half of the compounds with a filed dose; 0% is about no effect
Pf growth 96h – P. falciparum growth inhibition at 96 hour, primary screen for plastid delayed-death inhibitors; P. falciparum luciferase reporter growth, 96 h; Potency, µM (doses to about 28.7 µM), inactives show top-dose activity change, negative = inhibition, usual class: inhibitors; 320,000 tested, 6.9% active; note: potency is the fitted concentration of half-maximal effect; % is set by controls: 0 for no effect and ±100 for the full control effect
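Two parasite generations (96 h, 37 C, 5% CO2) of compound exposure in infected erythrocytes (0.05% parasitemia, 2% hematocrit). Luciferase-reporter P. falciparum; decreased luminescence indicates inhibited growth, aimed at apicoplast-acting delayed death.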
SARS PLpro yeast – inhibitors of SARS-CoV papain-like protease in yeast | S. cerevisiae expressing SARS-CoV PLpro, growth rescue | Potency, µM (series often up to 32.9 µM), for the others: at the top dose activity, positive = growth rescue, actives largely listed as activators | 330,000 tested, 0.19% active | AID 485353; calls by dose curve; note: potency is the fitted concentration of half-maximal effect; 0% is about no effect; nearly all actives have a fitted effect of over 55% in size
NS1 function inh – blocks influenza NS1 protein function | 270,000 tested, 0.4% active | Potency, µM (titrated, usually from 46.1 µM), without a hit: top-dose activity, positive = more growth | AID 2326; calls by dose curve; note: potency is the fitted concentration of half-maximal effect; actives are rising curves; nearly all actives have a fitted effect of over 50% in size
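Read-out: OD600 growth recovery of NS1-expressing budding yeast. Cells grown overnight at 30C in -URA glucose medium, washed, resuspended and diluted 1:100 in 2% galactose assay medium, pH 6.0. Same strain lacking NS1 served as positive control.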
The depositor's hits bear a star; [ ] = remark or other dose. Unless noted, calls come from the whole dose curve; as a rule, active = well fitted inhibition curve with a large enough effect; inconclusive = small, poorly fitted or top-dose-only effect, or another doubt; inactive = no such curve, though single readings can be large or run the other way.

How did COc1ccc(C(=O)CSc2nc(C)cc(=O)[nH]2)cc1 do in these assays?
Shiga inhibitor: -1.6; Pf growth 48h: -3.0%; CHX counter: 2.0; Pf growth 96h: inconclusive; SARS PLpro yeast: 1.5%; NS1 function inh: 6.4%

What do the screens show for `Cc1ccc(CSCC(=O)NCc2cccs2)cc1`?
Shiga inhibitor: 18.2; Pf growth 48h: 23.1%; CHX counter: -2.8; Pf growth 96h: 15.5%; SARS PLpro yeast: -2.5%

How did Cn1c(=O)cc(SCC(=O)Nc2ccc3c(c2)OCO3)c2ccccc21 do in these assays?
Shiga inhibitor: -17.0; Pf growth 48h: 30.7%; CHX counter: -5.6; Pf growth 96h: 2.94µM*; SARS PLpro yeast: 6.4%; NS1 function inh: 0.4%

Results for Cn1cc(C(=O)N/N=C/c2ccc(Br)c([N+](=O)[O-])c2)c2ccccc21 ?
Shiga inhibitor: 7.5; Pf growth 48h: inconclusive; CHX counter: 1.2; Pf growth 96h: inconclusive; SARS PLpro yeast: 1.3%; NS1 function inh: 3.8%

What do the screens show for `O=C(O)CCc1ccc(-c2ccccc2)n1-c1cccc(C(=O)O)c1`?
Shiga inhibitor: 173.6*; Pf growth 48h: -0.1%; CHX counter: 131.1*; Pf growth 96h: 7.5%; SARS PLpro yeast: -1.2%; NS1 function inh: inconclusive

Results for O=C(COc1ccccc1)NCCSCc1ccco1 ?
Shiga inhibitor: 12.5; Pf growth 48h: 18.7%; CHX counter: 12.2; Pf growth 96h: -12.6%; SARS PLpro yeast: -15.4%; NS1 function inh: 2.6%

How did Cc1ccc(-c2ccc(NC(=O)C3C4C=CC(C4)C3C(=O)O)cc2)o1 (stereo not drawn) do in these assays?
Shiga inhibitor: 62.2*; CHX counter: 46.4*; Pf growth 96h: 175.9%; SARS PLpro yeast: 8.3%; NS1 function inh: -14.1%

Results for COc1ccccc1-c1c(C)nn2c(N3CCCCCC3)cc(C)nc12 ?
Shiga inhibitor: -4.0; Pf growth 48h: 10.4µM*; CHX counter: 1.5; Pf growth 96h: 9.28µM*; SARS PLpro yeast: -27.7%; NS1 function inh: -154.5%

How did CCc1nc(N2CCN(C(=S)NCCCOC)CC2)c2c3c(sc2n1)CCCC3 do in these assays?
Shiga inhibitor: -8.6; Pf growth 48h: inconclusive; CHX counter: 0.5; Pf growth 96h: 4.1%; SARS PLpro yeast: -15.7%; NS1 function inh: -83.6%

Results for Cc1ccccc1NS(=O)(=O)c1ccc(C(=O)NCC(c2ccco2)N2CCCCC2)cc1 (stereo not drawn) ?
Pf growth 48h: inconclusive; Pf growth 96h: inconclusive; SARS PLpro yeast: 3.5%

What do the screens show for `CCOC(=O)Cc1cc(=O)[nH]c(/N=C(\N)Nc2ccc(C)cc2C)n1`?
Shiga inhibitor: 11.8; CHX counter: 2.3; Pf growth 96h: 19.1%; SARS PLpro yeast: 2.6%; NS1 function inh: 0.1%

How did COc1cccc(OC)c1C(=O)NC(=S)Nc1ccc2c(c1)OCCO2 do in these assays?
Shiga inhibitor: 42.2*; Pf growth 48h: 4.15µM*; CHX counter: 34.1*; Pf growth 96h: inconclusive; SARS PLpro yeast: -2.3%; NS1 function inh: -6.2%

Results for CC(=O)Nc1ccc(SCC(CC(C)C)N2CCN(C)CCC2=O)cc1 (stereo not drawn) ?
Shiga inhibitor: 6.1; CHX counter: 1.7

What do the screens show for `c1ccc2[nH]c(N3CCOCC3)nc2c1`?
Shiga inhibitor: 6.5; Pf growth 48h: 13.6%; CHX counter: -1.0; Pf growth 96h: -11.9%; SARS PLpro yeast: 44.3%; NS1 function inh: -1.4%

How did COc1cc(/C=N/Nc2nc(C)cc(=O)[nH]2)ccc1O do in these assays?
Shiga inhibitor: -2.6; Pf growth 48h: 34.0%; CHX counter: -1.7; Pf growth 96h: -3.6%; SARS PLpro yeast: -0.3%; NS1 function inh: 1.4%

How did CN(CC(=O)Nc1ccccc1Br)C(=O)CN1CCN(Cc2cccc(Cl)c2)CC1 do in these assays?
SARS PLpro yeast: 4.1%

How did COc1ccc(-c2cc(=O)c3c(O)cc(O[C@H]4OC(COC5OC(C)C(O)C(O)[C@H]5O)C(O)C(O)C4O)cc3o2)cc1O (stereo partly drawn) do in these assays?
Pf growth 48h: -15.7%; Pf growth 96h: inconclusive

How did Cc1cc(C)c(C)c(S(=O)(=O)NCc2ccc(C(=O)N3CCOCC3)cc2)c1C do in these assays?
Shiga inhibitor: -30.9; Pf growth 48h: 8.28µM*; CHX counter: -1.9; Pf growth 96h: 42.7%; SARS PLpro yeast: 3.4%; NS1 function inh: -1.2%

Results for CC1(C)OC1COc1c2ccoc2cc2oc(=O)ccc12 (stereo not drawn) ?
Shiga inhibitor: -4.6; Pf growth 48h: -2.5%; CHX counter: 1.7; Pf growth 96h: 0.37µM*; SARS PLpro yeast: -0.8%; NS1 function inh: -4.6%

Results for COc1ccc(NC(=O)CSc2nccn2-c2ccccc2)cc1 ?
Shiga inhibitor: 39.3; Pf growth 48h: 14.7%; CHX counter: 22.0*; Pf growth 96h: 2.5%; SARS PLpro yeast: -6.6%; NS1 function inh: -172.8%

What do the screens show for `CCOc1cccc(-c2nc3c(s2)CCc2onc(-c4cccc([N+](=O)[O-])c4)c2-3)c1`?
Pf growth 48h: 2.3%; Pf growth 96h: 67.4%; SARS PLpro yeast: 0.7%

What do the screens show for `O=C(CSc1ccc(Cl)cc1)NCC1CCCO1` (stereo not drawn)?
Shiga inhibitor: -2.6; CHX counter: 16.8*; Pf growth 96h: 31.0%; SARS PLpro yeast: -5.9%; NS1 function inh: -8.6%

How did Cc1ccc(/C=C/C(=O)c2c(C)nc3ccccn23)cc1 do in these assays?
Shiga inhibitor: 69.7*; Pf growth 48h: 169.9%; CHX counter: 39.5*; Pf growth 96h: -42.8%; SARS PLpro yeast: -10.7%; NS1 function inh: -89.5%

Results for Cc1ccc(C(=O)Nc2cccc(NC(=O)c3ccc(C)c([N+](=O)[O-])c3)n2)cc1[N+](=O)[O-] ?
Shiga inhibitor: 6.5; Pf growth 48h: 1.65µM*; CHX counter: 0.5; Pf growth 96h: inconclusive; SARS PLpro yeast: -2.7%; NS1 function inh: -1.0%

What do the screens show for `Cc1cccc(OCC(=O)NCCCNC(=O)c2ccncc2)c1`?
Shiga inhibitor: -1.8; Pf growth 48h: -11.4%; CHX counter: -1.3; Pf growth 96h: inconclusive; SARS PLpro yeast: inconclusive; NS1 function inh: 7.3%

What do the screens show for `Cc1ccc(S(=O)(=O)N(CC(=O)N2CCOCC2)c2ccc(C(C)C)cc2)cc1`?
Shiga inhibitor: -17.1; Pf growth 48h: -18.2%; CHX counter: 15.5; Pf growth 96h: 10.4µM*; SARS PLpro yeast: -3.2%; NS1 function inh: -18.2%

What do the screens show for `Cc1ccc(NC(=S)N(CCCN2CCOCC2)Cc2ccco2)cc1`?
Shiga inhibitor: -8.4; Pf growth 48h: 1.8%; CHX counter: 1.4; Pf growth 96h: 11.7µM*; SARS PLpro yeast: 1.7%; NS1 function inh: 1.6%
